Screening data as filed in PubChem.
Autofluor counter: counter-screen for toxin protease inhibitors: compound fluorescence; AID 624483; 360,000 compounds, 3.1% hits; fluorescence intensity (test concentration not listed); compound autofluorescence counterscreen, microsphere flow cytometry; active compounds read high; in the data active means fluorescence intensity above about 16000; inconclusive means no clear call, values can overlap the other calls
Anthrax LF inh2: anthrax lethal factor protease inhibition. inhibition, % at 10 µM. P15917. multiplex microsphere protease cleavage assay, LF. 360,000 compounds, 0.12% hits
Target sequence (P15917 whole entry, looked up): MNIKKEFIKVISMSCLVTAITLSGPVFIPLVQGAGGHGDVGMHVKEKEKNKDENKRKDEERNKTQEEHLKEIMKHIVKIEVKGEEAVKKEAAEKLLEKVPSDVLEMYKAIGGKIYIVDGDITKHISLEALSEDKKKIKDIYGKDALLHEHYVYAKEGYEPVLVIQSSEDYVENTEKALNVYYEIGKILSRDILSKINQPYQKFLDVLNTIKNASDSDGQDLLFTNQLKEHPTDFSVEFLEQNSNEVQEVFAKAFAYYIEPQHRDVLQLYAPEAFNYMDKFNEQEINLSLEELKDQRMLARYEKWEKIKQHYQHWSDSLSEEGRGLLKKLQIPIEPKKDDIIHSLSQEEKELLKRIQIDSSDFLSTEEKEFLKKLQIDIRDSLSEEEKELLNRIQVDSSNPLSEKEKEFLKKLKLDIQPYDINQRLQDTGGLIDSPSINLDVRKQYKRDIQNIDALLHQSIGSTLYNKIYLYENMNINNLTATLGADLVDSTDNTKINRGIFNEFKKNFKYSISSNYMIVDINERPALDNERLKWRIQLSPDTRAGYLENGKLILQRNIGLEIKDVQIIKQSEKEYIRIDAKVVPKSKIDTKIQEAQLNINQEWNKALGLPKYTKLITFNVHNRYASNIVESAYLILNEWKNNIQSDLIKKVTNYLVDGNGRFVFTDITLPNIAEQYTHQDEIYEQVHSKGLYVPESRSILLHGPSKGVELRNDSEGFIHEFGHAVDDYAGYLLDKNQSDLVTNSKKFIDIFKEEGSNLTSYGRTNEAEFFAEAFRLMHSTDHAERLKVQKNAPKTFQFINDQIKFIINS
BoNT-A LC inh2: BoNT A light chain protease inhibition | multiplex microsphere protease substrate cleavage, flow cytometry | inhibition, % at 10 µM | 360,000 compounds, 0.17% hits
BoNT F protease: inhibitors of Botulinum neurotoxin F light chain protease | Multiplex microsphere protease cleavage assay, flow cytometry | inhibition, % at 10 µM | 360,000 compounds, 0.22% hits; in the data active means inhibition above about 35%, passing the limit was not always enough; inconclusive means no clear call, values can overlap the other calls
MazEF act: MazEF (E. coli) toxin RNase activation; P0AE70; FAM/BHQ RNA-DNA oligo cleavage fluorescence, 5 h; activation, % at 20 µM; 350,000 compounds, 0.32% hits; in the data active means activation above about 50%
Numbers stand for hits. Compounds with a hit are over-represented: about 3.7% of the library has one in this group of screens. Unless noted, no stated cut-off is given here; in the data, active means inhibition above about 30%; inconclusive means no clear call, values can overlap the other calls; inactive means below that.

O=C1Nc2ccccc2C12OCC1(CO2)COC2(OC1)C(=O)Nc1ccccc12 (stereo unspecified) was read as Autofluor counter inconclusive, Anthrax LF inh2 inconclusive, BoNT-A LC inh2 inconclusive, BoNT F protease inconclusive and MazEF act inactive.
O=C(NNC(=O)c1ccncc1)c1ccncc1 was read as Autofluor counter 22444, Anthrax LF inh2 inactive, BoNT-A LC inh2 inactive, BoNT F protease inactive and MazEF act inactive.
`CCN(c1cccc(C)c1)S(=O)(=O)c1cc2c3c(c1)CCN3C(=O)CC2` gave Autofluor counter inactive, Anthrax LF inh2 inactive, BoNT-A LC inh2 inactive, BoNT F protease inactive and MazEF act inactive.
`CC1(C)NC(=O)N(CC(=O)O)C1=O` gave Autofluor counter 17429, Anthrax LF inh2 inactive, BoNT-A LC inh2 inactive, BoNT F protease inactive and MazEF act inactive.
O=C(c1cc(C2CC2)nc2ccc(Br)cc12)N1N=C(C(F)F)CC1(O)C(F)F (stereo unspecified) was read as Autofluor counter 22047, Anthrax LF inh2 inactive, BoNT-A LC inh2 inactive, BoNT F protease inactive and MazEF act inactive.
For CCn1nc(C)c(NC(=O)/C=C/c2cnn(C)c2)c1C the results were Autofluor counter 19664, Anthrax LF inh2 inactive, BoNT-A LC inh2 inactive, BoNT F protease inactive and MazEF act inactive.
Screening Cc1ccnc(NS(=O)(=O)c2ccc(NC(=O)Cc3cccs3)cc2)n1 returned Autofluor counter 21122, Anthrax LF inh2 inactive, BoNT-A LC inh2 inconclusive, BoNT F protease inactive and MazEF act inactive.
For Cc1ccc(S(=O)(=O)NCCC(=O)NC2CCCCCC2)cc1 the results were Autofluor counter inactive, Anthrax LF inh2 inactive, BoNT-A LC inh2 inactive, BoNT F protease inactive and MazEF act inactive.
`C[C@@H]1CN([C@H](C)CO)C(=O)CCCn2cc(nn2)CO[C@H]1CN(C)S(=O)(=O)c1ccc(C#N)cc1` gave Autofluor counter inactive, Anthrax LF inh2 inactive, BoNT-A LC inh2 inactive, BoNT F protease inactive and MazEF act inactive.
`COc1ccc(Cl)cc1NC(=O)N1CCN(C2CCCCC2)CC1` gave Autofluor counter 20816, Anthrax LF inh2 inactive, BoNT-A LC inh2 inconclusive, BoNT F protease inactive and MazEF act inactive.
C(=N\c1nc2ccccc2[nH]1)/c1cccs1 was read as Autofluor counter 23619, Anthrax LF inh2 inactive, BoNT-A LC inh2 inconclusive, BoNT F protease inactive and MazEF act inactive.
COc1cc([N+](=O)[O-])ccc1NC(=O)C[n+]1cccc(C(C)=O)c1 was read as Autofluor counter inactive, Anthrax LF inh2 inactive, BoNT-A LC inh2 inactive, BoNT F protease inactive and MazEF act inactive.
Cc1ccc(C(=O)CCC(=O)OCC(=O)N(C)c2c(N)n(Cc3ccccc3)c(=O)[nH]c2=O)cc1 was read as MazEF act inactive.
`COC(=O)c1nnn(Cc2ccccc2)c1N` gave Autofluor counter inactive, Anthrax LF inh2 inactive, BoNT-A LC inh2 inactive, BoNT F protease inactive and MazEF act inactive.
COc1ccccc1-c1cccc([C@@H]2C[C@H]3[C@H](CON3C)CN2C)c1 was read as Autofluor counter inactive, Anthrax LF inh2 inactive, BoNT-A LC inh2 inactive, BoNT F protease inactive and MazEF act inactive.
Screening COc1ccc(NC(=O)CSc2nc(C)cc(C(F)(F)F)n2)cc1 returned Autofluor counter inactive, Anthrax LF inh2 inactive, BoNT-A LC inh2 inactive, BoNT F protease inactive and MazEF act inactive.
`CN(C)C(=S)Nn1c(-c2ccccc2)nc2ccccc2c1=O` gave Autofluor counter inactive, Anthrax LF inh2 inactive, BoNT-A LC inh2 inactive, BoNT F protease inactive and MazEF act inactive.
Screening CCOC(=O)N1CCN(C(=O)COc2ccc(S(=O)(=O)Nc3ccc(OCC)cc3)cc2)CC1 returned Autofluor counter 17078, Anthrax LF inh2 inactive, BoNT-A LC inh2 inconclusive, BoNT F protease inactive and MazEF act inactive.
CCn1c(C(=O)NCc2ccccn2)cc2sccc21 was read as Autofluor counter 17121, Anthrax LF inh2 inactive, BoNT-A LC inh2 inactive, BoNT F protease inactive and MazEF act inactive.
Cc1cccc(C)c1NC(=O)C1C2C=CC(C2)C1C(=O)NCc1ccccn1 (stereo unspecified) was read as Autofluor counter inactive, Anthrax LF inh2 inactive, BoNT-A LC inh2 inactive, BoNT F protease inactive and MazEF act inactive.
Screening O=C(Nc1ccccc1C(F)(F)F)N1CCN(C(c2ccccc2)c2ccccc2)CC1 returned Autofluor counter 22149, Anthrax LF inh2 inactive, BoNT-A LC inh2 inconclusive, BoNT F protease inactive and MazEF act inactive.
Cc1ccc(O)c(-c2cc(C(F)(F)F)[nH]n2)c1 was read as Autofluor counter 21889, Anthrax LF inh2 inactive, BoNT-A LC inh2 inconclusive, BoNT F protease inactive and MazEF act inactive.
`CC1CCC(NC(=O)CCNC(=O)c2ccc(Br)cc2)CC1` (stereo unspecified) gave Autofluor counter inactive, Anthrax LF inh2 inactive, BoNT-A LC inh2 inactive, BoNT F protease inactive and MazEF act inactive.
`Cc1nc(-c2ccccc2)cc(N2CCCC2)n1` gave Autofluor counter 23051, Anthrax LF inh2 inactive, BoNT-A LC inh2 inconclusive, BoNT F protease inactive and MazEF act inactive.
